Reference: PubChem BioAssay (NCI)
Compounds without any hit were thinned out: in the full panel of roughly 79,000, 15% have a hit. The source made the active and inactive calls. Rule as the data show it: active = growth inhibition above about 70%; inactive = the rest.

Legend:
[1] = NCI Yeast Anticancer Drug Screen. Data for the rad50 strain (AID 155);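 also: 0% = growth of vehicle-only cultures of the same strain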; conditions: S. cerevisiae rad50 strain growth inhibition, active compounds read high
Summary of the method: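 DNA repair mutant yeast, compound exposure, growth read-out; inhibition is taken relative to vehicle.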

[2] = NCI Yeast Anticancer Drug Screen. Data for the mec2-1 strain (AID 157); conditions: S. cerevisiae mec2-1 strain, active compounds read high
Summary of the method: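 Each compound was tested on mec2-1 yeast, a strain altered in DNA damage repair or cell cycle control. Growth inhibition is reported relative to vehicle.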

[3] = NCI Yeast Anticancer Drug Screen. Data for the sgs1 mgt1 strain (AID 161);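 also: 0% = growth of cultures given vehicle only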; conditions: S. cerevisiae sgs1 mgt1 strain, active compounds read high
Summary of the method: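 Test agents were incubated with a DNA-repair-mutant yeast strain. Growth was then read and compared against vehicle-treated controls.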

[4] = NCI Yeast Anticancer Drug Screen. Data for the cln2 rad14 strain (AID 165);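 also: 0% = growth equal to vehicle treated cultures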; conditions: S. cerevisiae cln2 rad14 strain, active compounds read high
Summary of the method: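 Test compounds were added to cln2 rad14 yeast cultures; inhibition of growth was then determined by comparison with vehicle treatment.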

[5] = NCI Yeast Anticancer Drug Screen. Data for the bub3 strain (AID 167); conditions: S. cerevisiae bub3 mutant strain, active compounds read high
Summary of the method: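 In this screen, a yeast mutant lacking normal mitotic checkpoint function is challenged with compound. Relative growth versus vehicle gives the inhibition value.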

[6] = NCI Yeast Anticancer Drug Screen. Data for the mlh1 rad18 strain (AID 175); conditions: S. cerevisiae mlh1 rad18 strain growth inhibition, active compounds read high
Summary of the method: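 Inhibition values reflect reduced growth of mutant yeast versus vehicle-treated controls following compound exposure; the mutations affect DNA damage repair.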

[7] = at 5.0 µM (retest, dose inferred, filed as 0.5)
[8] = at 50.0 µM (retest, dose inferred, filed as 5.0)

Measured: growth inhibition

CCn1c2ccccc2c2ccc(N=Nc3ccc(N(C)C)cc3)cc21
inactive: [1]; [7] 34% | [2]; [7] 19% | [3]; [7] 6% | [4]; [7] 15% | [5]; [7] 10% | [6]; [7] 18%
active: [1]; [8] 92% | [1]; at 50.0 µM 77% | [2]; [8] 94% | [2]; at 50.0 µM 78.5% | [3]; [8] 92% | [3]; at 50.0 µM 79.5% | [4]; [8] 84% | [4]; at 50.0 µM 85.7% | [5]; [8] 92% | [5]; at 50.0 µM 82.3% | [6]; [8] 93% | [6]; at 50.0 µM 83.4%

c1ccc(-c2n[nH]c3c4ccccc4c4ccccc4c23)cc1
active: [1]; [8] 92% | [1]; at 50.0 µM 93.8% | [2]; [8] 98% | [2]; at 50.0 µM 95% | [3]; [8] 97% | [3]; at 50.0 µM 94.2% | [4]; [8] 94% | [4]; at 50.0 µM 93.4% | [5]; [8] 95% | [5]; at 50.0 µM 95% | [6]; [8] 96% | [6]; at 50.0 µM 95%
inactive: [1]; [7] 19% | [2]; [7] 16% | [3]; [7] 34% | [4]; [7] 5% | [5]; [7] 13% | [6]; [7] 62%

CCCCCCC(C)S(=O)(=O)c1ccc(C)cc1 (stereo not given)
active: [2]; [8] 83% | [2]; at 50.0 µM 84.7% | [3]; [8] 75%
inactive: [1]; [7] 3% | [1]; [8] 63% | [1]; at 50.0 µM 58.5% | [2]; [7] 14% | [3]; [7] 7% | [3]; at 50.0 µM 59.7% | [4]; [7] 5% | [4]; [8] 13% | [4]; at 50.0 µM 5.1% | [5]; [7] 0% | [5]; [8] 50% | [5]; at 50.0 µM 17.1% | [6]; [7] -3% | [6]; [8] 47% | [6]; at 50.0 µM 51.2%

COc1ccc2nc3c([N+](=O)[O-])ccc(NCCCN(C)C)c3c(N)c2c1
active: [1]; [8] 86% | [1]; at 50.0 µM 90.3% | [2]; [8] 70% | [2]; at 50.0 µM 85.7% | [3]; [8] 75% | [3]; at 50.0 µM 92.5% | [5]; [8] 85% | [6]; [8] 95% | [6]; at 50.0 µM 88.6%
inactive: [1]; [7] 6% | [2]; [7] 9% | [3]; [7] 24% | [4]; [7] 16% | [4]; [8] 50% | [4]; at 50.0 µM 34.5% | [5]; [7] -22% | [5]; at 50.0 µM 44.5% | [6]; [7] -14%

C=C(Cl)C(=NC(C)(C)C)Nc1ccccc1Cl
inactive: [1]; [7] 21% | [1]; [8] 42% | [1]; at 50.0 µM 66.4% | [2]; [7] 14% | [2]; [8] 35% | [2]; at 50.0 µM 59.5% | [3]; [7] 16% | [3]; [8] 40% | [3]; at 50.0 µM 63.1% | [4]; [7] 31% | [4]; [8] 33% | [4]; at 50.0 µM 50.8% | [5]; [7] 14% | [5]; [8] 32% | [5]; at 50.0 µM 53.2% | [6]; [7] 27% | [6]; [8] 53%
active: [6]; at 50.0 µM 85.8%

C=CCOC(=O)C#CCCCC
inactive: [1]; [7] -3% | [1]; [8] 1% | [1]; at 50.0 µM -5.25% | [2]; [7] 3% | [2]; [8] 2% | [2]; at 50.0 µM 19.6% | [3]; [7] -2% | [3]; [8] 2% | [3]; at 50.0 µM 15.7% | [4]; [7] -5% | [4]; [8] 5% | [5]; [7] -1% | [5]; [8] 11% | [5]; at 50.0 µM -12.8% | [6]; [7] -1% | [6]; [8] 6% | [6]; at 50.0 µM -12.3%
active: [4]; at 50.0 µM 87.8%

c1ccc2c(B(c3cccc4ccccc34)c3cccc4ccccc34)cccc2c1
inactive: [1]; [7] 0% | [2]; [7] 14% | [3]; [7] -20% | [4]; [7] 3% | [5]; [7] -4% | [6]; [7] 0%
active: [1]; [8] 98% | [1]; at 50.0 µM 99.1% | [2]; [8] 99% | [2]; at 50.0 µM 98.9% | [3]; [8] 99% | [3]; at 50.0 µM 98.7% | [4]; [8] 98% | [4]; at 50.0 µM 98.7% | [5]; [8] 99% | [5]; at 50.0 µM 98.8% | [6]; [8] 98% | [6]; at 50.0 µM 97.4%

Cc1noc(NS(=O)(=O)c2ccc(NC(=S)/N=C/c3c(O)[nH]c(=O)[nH]c3=O)cc2)c1C
inactive: [1]; [7] -1% | [1]; [8] -5% | [1]; at 50.0 µM 16.1% | [2]; [7] -18% | [2]; [8] -11% | [2]; at 50.0 µM 9.75% | [3]; [7] -8% | [3]; [8] -5% | [3]; at 50.0 µM 16.5% | [4]; [7] -24% | [4]; [8] -19% | [4]; at 50.0 µM 44.8% | [5]; [7] 4% | [5]; [8] 10% | [5]; at 50.0 µM 6.05% | [6]; [7] 7% | [6]; [8] -2% | [6]; at 50.0 µM 15.8%

CN1C=Cc2ccccc2C1C(C1c2ccccc2C=CN1C)[N+](=O)[O-] (stereo not given)
inactive: [1]; [7] 0% | [1]; [8] 5% | [1]; at 50.0 µM -5.6% | [2]; [7] 8% | [2]; [8] 12% | [2]; at 50.0 µM -9.95% | [3]; [7] -2% | [3]; [8] 56% | [3]; at 50.0 µM 49% | [4]; [7] 2% | [4]; [8] 7% | [4]; at 50.0 µM 2.65% | [5]; [7] -4% | [5]; [8] 14% | [5]; at 50.0 µM 15.8% | [6]; [7] -11% | [6]; [8] 1% | [6]; at 50.0 µM -13.5%

CCOC(=O)c1c(Cl)nnc(-c2ccccc2)c1-c1ccccc1
inactive: [1]; [7] 0% | [2]; [7] 1% | [3]; [7] -2% | [4]; [7] 1% | [5]; [7] 13% | [6]; [7] -1%
active: [1]; [8] 98% | [1]; at 50.0 µM 98.2% | [2]; [8] 99% | [2]; at 50.0 µM 96.2% | [3]; [8] 98% | [3]; at 50.0 µM 96.3% | [4]; [8] 97% | [4]; at 50.0 µM 92.3% | [5]; [8] 98% | [5]; at 50.0 µM 97.5% | [6]; [8] 98% | [6]; at 50.0 µM 98%
